# From PubChem BioAssay (Tox21)
# Results filed as inconclusive are left out. Activity calls are given as the source filed them. Calls follow the shape of the full dose curve.
# Molecular target: Peroxisome proliferator-activated receptor delta (Homo sapiens) (UniProt Q03181)
# Experiment: qHTS assay to identify small molecule agonists of the peroxisome proliferator-activated receptor delta (PPARd) signaling pathway (AID 743212)
# Conditions: HEK293H PPARd-UAS-bla, beta-lactamase FRET ratio, 17 h; series mostly up to 62.6 µM; activation: at the top concentration
# Method in brief: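 Cells expressing a UAS-driven beta-lactamase reporter (PPARd-bla HEK293H) were given test compounds after a 5 h settle and kept at 37 C. Reporter activity was then measured as FRET fluorescence using LiveBLAzer B/G substrate.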
# % is scaled to controls: 0 for no effect and ±100 for the full control effect.
# Chain of Peroxisome proliferator-activated receptor delta (Homo sapiens) (Q03181 whole entry, looked up): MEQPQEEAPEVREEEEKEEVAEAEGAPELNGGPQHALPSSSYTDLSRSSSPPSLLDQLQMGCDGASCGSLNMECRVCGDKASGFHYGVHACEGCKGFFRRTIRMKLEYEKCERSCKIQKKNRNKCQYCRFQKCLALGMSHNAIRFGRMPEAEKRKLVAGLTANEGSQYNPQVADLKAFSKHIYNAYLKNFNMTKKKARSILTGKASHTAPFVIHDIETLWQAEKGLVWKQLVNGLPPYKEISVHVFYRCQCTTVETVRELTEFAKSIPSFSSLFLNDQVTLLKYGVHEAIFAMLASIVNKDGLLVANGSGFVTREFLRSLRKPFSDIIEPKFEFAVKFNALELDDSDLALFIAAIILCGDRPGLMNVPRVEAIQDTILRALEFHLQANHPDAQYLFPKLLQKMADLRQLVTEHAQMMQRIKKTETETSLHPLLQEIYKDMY
SMILES,Potency,activation
CCc1cc(C(C)(C)C)c(O)c(C(C)(C)C)c1,inactive,
CC(C)(C)NCC(O)COc1ccccc1OCC1CCCO1 (configuration not stated),,0.22% (inactive)
O=c1n(CC2CO2)c(=O)n(CC2CO2)c(=O)n1CC1CO1 (configuration not stated),inactive,
CC(=O)CC(C)=O,,0.743% [at 81.1 µM] (inactive)
OCC(CO)N[C@H]1C[C@](O)(CO)[C@@H](O)[C@H](O)[C@H]1O,,4.81% (inactive)
CCC[C@H](N[C@@H](C)C(=O)N1[C@H](C(=O)O)C[C@@H]2CCCC[C@@H]21)C(=O)OCC,,4.17% (inactive)
CC[C@@H](N)CO,,-1.25% [at 81.1 µM] (inactive)
CC(=O)O[C@]1(C(C)=O)CC[C@H]2[C@@H]3C[C@H](C)C4=CC(=O)CC[C@]4(C)[C@H]3CC[C@@]21C,,-12.6% (inactive)
c1ccc2n[nH]nc2c1,inactive,
CCc1ccc(C(c2ccc(CC)cc2)C(Cl)Cl)cc1,inactive,
CCn1c2ccccc2c2cc(N)ccc21,,-5.81% (inactive)
Cc1cc(C(C)(C)C)c(O)c(C(C)(C)C)c1,inactive,
